PubChem BioAssay (Tox21)
Inconclusive results are not listed. Unmarked numbers belong to inactive results. Calls come from the whole dose curve.

experiment: qHTS assay to identify small molecule agonists of the AP-1 signaling pathway (AID 1159526); conditions: ME-180 (cervical carcinoma) AP-1-bla reporter, beta-lactamase FRET ratio, 5 h; series mostly up to 76.8 µM; activation: at the top concentration
% is set by controls: 0 for no effect and ±100 for the full control effect.

SMILES	activation
O=C1c2ccccc2C(=O)N1CCl	-0.924%
CC(=O)CCCCn1c(=O)c2c(ncn2C)n(C)c1=O	-2.99% [at 35.3 µM]
CCCCOC(=O)c1ccccc1	0.417%
Brc1ccc(-c2ccccc2)cc1	25.7%
CCOc1cc([N+](=O)[O-])c(OCC)cc1N1CCOCC1	-9.16%
O=C(CCNNC(=O)c1ccncc1)NCc1ccccc1	0.48% [at 35.3 µM]
COc1ccc(-c2cc(=O)c3c(O)cc(O[C@@H]4O[C@H](CO[C@@H]5O[C@@H](C)[C@H](O)[C@@H](O)[C@H]5O)[C@@H](O)[C@H](O)[C@H]4O)cc3o2)cc1O	-1.01% [at 35.3 µM]
Cc1cccc2nccnc12	-3.39%
O=C(OCC1(COC(=O)c2cccnc2)CCCC(COC(=O)c2cccnc2)(COC(=O)c2cccnc2)C1O)c1cccnc1	-0.944% [at 35.3 µM]
OC[C@H](Cc1cccc(O)c1)[C@H](CO)Cc1cccc(O)c1	1.02%
C=C(C)C(=O)OCCN(CC)CC	-1.53%
COCCc1ccc(OCC2CO2)cc1 (configuration not stated)	6.3% [at 35.3 µM]
COC(=O)c1ccccc1C(=O)c1ccc(OCCN2CCCCC2)cc1	2.02% [at 35.3 µM]
CC(C)=O	-2.18%
O=C(O)c1cc(Br)c(O)c(Br)c1	-7.26%
CCNC(=O)C1CC(C)CCC1C(C)C (configuration not stated)	-7.18%
O=C(O)c1cc(Cl)cc([N+](=O)[O-])c1Cl	-0.972%
CC1=C(C(=O)O)N2C(=O)[C@@H](NC(=O)[C@H](N)c3ccc(O)cc3)[C@H]2SC1	0.441% [at 35.3 µM]
C[C@H](CCC(=O)O)[C@H]1CC[C@H]2[C@@H]3C(=O)C[C@@H]4CC(=O)CC[C@]4(C)[C@H]3CC(=O)[C@]12C	0.138% [at 35.3 µM]

SMILES	activation
NC(CO)C(=O)NNCc1ccc(O)c(O)c1O (configuration not stated)	9.52% [at 35.3 µM]
COC(=O)[C@@H]1[C@H]2C[C@H]3c4[nH]c5ccccc5c4CCN3C[C@@H]2CC[C@@H]1O	1.22% [at 35.3 µM]
CCC(C)NC(N)=O (configuration not stated)	-8.19%
COc1nccnc1NS(=O)(=O)c1ccc(N)cc1	-3.19% [at 35.3 µM]
O=C(NCCN1CCOCC1)c1ccc(Cl)cc1	-1.95% [at 35.3 µM]
Cc1ccccc1OCC(O)CO (configuration not stated)	1.06% [at 35.3 µM]
N[C@@H](CCC(=O)N[C@@H](CS)C(=O)NCC(=O)O)C(=O)O	1.13% [at 15.8 µM]
CN(CCOc1ccc(NS(C)(=O)=O)cc1)CCc1ccc(NS(C)(=O)=O)cc1	-5.17% [at 35.3 µM]
COc1ccc2nc(SCc3ncc(C)c(OC)c3C)[nH]c2c1	-1.8% [at 35.3 µM]
CCCCCOC(=O)CCC	-8.03%
CC(=O)Nc1cccc(C)c1	6.15%
CC(C)OC(=O)CCCCC(=O)OC(C)C	-1.02%
COC(=O)CCc1ccc(OCC(O)CNC(C)C)cc1 (configuration not stated)	-6.06% [at 35.3 µM]
O=C(CCN1CCN(CCO)CC1)N1c2ccccc2Sc2ccc(C(F)(F)F)cc21	0.189% [at 35.3 µM]
CCOCCOCCOCC	0.493%
N[C@@H](CCC(=O)Nc1ccc([N+](=O)[O-])cc1)C(=O)O	-7.28%
Cc1ccc2ccc(Cl)cc2n1	2.61% [at 35.3 µM]
NNc1nnc(NN)c2ccccc12	2.49% [at 35.3 µM]
